This test deals with Nonstructural protein 3 (Zika virus) (UniProt A0A024AXB9).

SMILES strings stand for the structures. Among all 2,700 compounds or so, about 160 (5.9%) showed an effect of 50% or more. For the sample, strong results were picked, then their nearest neighbours and some compounds at random.

Chain of Nonstructural protein 3 (Zika virus) (A0A024AXB9 as listed by the source): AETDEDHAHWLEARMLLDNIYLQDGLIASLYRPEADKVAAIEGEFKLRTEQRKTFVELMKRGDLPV

Usually inhibition stands for the drop in the measured response relative to a control, in per cent. Consider `N#C[C@H](c1c[nH]c2ccccc12)N1CCCCC1`, for which the inhibition reads like this: (PRVABC59, Concentration 49.5 uM, Number of replicates 2.0, Standard deviation 0.9976655532404076 %) 2.57%; (PRVABC59, Concentration 99.01 uM, Number of replicates 2.0, Standard deviation 2.0662033924754 %) 3.53%; (PRVABC59, Concentration 198.0 uM, Number of replicates 2.0, Standard deviation 2.2933585318984724 %) 2.01%.

`CN(C)Cc1ccc(C(=O)Nc2cc(Cl)cc(C(=O)NC(C)(C)CO)c2)[nH]1`: the inhibition stood at 25.7% (PRVABC59, Concentration 49.5 uM, Number of replicates 2.0, Standard deviation 0.7294034755731748 %); 38.6% (PRVABC59, Concentration 99.01 uM, Number of replicates 2.0, Standard deviation 0.13537432871783928 %); 53.1% (PRVABC59, Concentration 198.0 uM, Number of replicates 2.0, Standard deviation 2.37813693875156 %).

As for `CC(C)(CO)NC(=O)c1cc(Cl)cc(NC(=O)c2cc(Cl)ccc2O)c1`, the inhibition (PRVABC59, Concentration 49.5 uM, Number of replicates 2.0, Standard deviation 2.1093755895168673 %) turned out to be 7.55%; the inhibition (PRVABC59, Concentration 99.01 uM, Number of replicates 2.0, Standard deviation 4.458409623609473 %) stood at 13.5%; the inhibition (PRVABC59, Concentration 198.0 uM, Number of replicates 2.0, Standard deviation 1.5634862358558868 %) stood at 19.6%.

Take `CN(C)Cc1cccc(C(=O)Nc2cc(Cl)cc(C(=O)NC(C)(C)CO)c2)c1`: the inhibition by setting is: (PRVABC59, Concentration 49.5 uM, Number of replicates 2.0, Standard deviation 1.8243044214328226 %) 6.06%; (PRVABC59, Concentration 99.01 uM, Number of replicates 2.0, Standard deviation 1.3712089412013073 %) 12.5%; (PRVABC59, Concentration 198.0 uM, Number of replicates 2.0, Standard deviation 2.8457565601547175 %) 22%.

Turning to `O=C(Nc1ccc2c(c1)B(O)OC2)c1cccc(OCc2c(Cl)cccc2Cl)c1`, the inhibition came to 13.7% (PRVABC59, Concentration 49.5 uM, Number of replicates 2.0, Standard deviation 1.6182218422548027 %); 18.1% (PRVABC59, Concentration 99.01 uM, Number of replicates 2.0, Standard deviation 3.3767515547267357 %); 26.3% (PRVABC59, Concentration 198.0 uM, Number of replicates 2.0, Standard deviation 1.8193304189589607 %).

Regarding `O=C(NC[C@H]1CCCO1)c1cc(Cl)ccc1NS(=O)(=O)c1ccc(Oc2ccccc2Cl)cc1`, the inhibition is, setting by setting: (PRVABC59, Concentration 49.5 uM, Number of replicates 2.0, Standard deviation 0.526737151348054 %) 37%; (PRVABC59, Concentration 99.01 uM, Number of replicates 2.0, Standard deviation 0.29372509619508946 %) 35.9%; (PRVABC59, Concentration 198.0 uM, Number of replicates 2.0, Standard deviation 0.7843616173322282 %) 19.9%.

Turning to `C[C@@H](NC(=O)c1cc(Cl)ccc1NS(=O)(=O)c1ccc(Oc2ccccc2Cl)cc1)[C@H]1CCCO1`, the inhibition is 30.9% (PRVABC59, Concentration 49.5 uM, Number of replicates 2.0, Standard deviation 0.31998022259385983 %); 35.1% (PRVABC59, Concentration 99.01 uM, Number of replicates 2.0, Standard deviation 0.2133183501303701 %); 23.8% (PRVABC59, Concentration 198.0 uM, Number of replicates 2.0, Standard deviation 0.1263515313886271 %).

For the compound `CC[C@H]1CCN(C(=O)c2cc(Cl)ccc2NS(=O)(=O)c2ccc(Oc3ccccc3Cl)cc2)C1`, the inhibition was found to be 9.4% (PRVABC59, Concentration 49.5 uM, Number of replicates 2.0, Standard deviation 0.8056939918249262 %); 15.3% (PRVABC59, Concentration 99.01 uM, Number of replicates 2.0, Standard deviation 0.9468131045821944 %); 23.5% (PRVABC59, Concentration 198.0 uM, Number of replicates 2.0, Standard deviation 0.6022197968075486 %).

For `O=C(c1cc(Cl)ccc1NS(=O)(=O)c1ccc(Oc2ccccc2Cl)cc1)N1CCCC1`, the inhibition came to 9.57% (PRVABC59, Concentration 49.5 uM, Number of replicates 2.0, Standard deviation 2.8745469037851152 %); 14.4% (PRVABC59, Concentration 99.01 uM, Number of replicates 2.0, Standard deviation 3.402955430557717 %); 20% (PRVABC59, Concentration 198.0 uM, Number of replicates 2.0, Standard deviation 3.9207965622968795 %).

`O=C(NC[C@H]1CCOC1)c1cc(Cl)ccc1NS(=O)(=O)c1ccc(Oc2ccccc2Cl)cc1`: the inhibition was 16.4% (PRVABC59, Concentration 49.5 uM, Number of replicates 2.0, Standard deviation 4.1620208465884945 %); 31.6% (PRVABC59, Concentration 99.01 uM, Number of replicates 2.0, Standard deviation 1.5720504754733005 %); 23.3% (PRVABC59, Concentration 198.0 uM, Number of replicates 2.0, Standard deviation 3.020626194849933 %).

Consider `O=C(c1cc(Cl)ccc1NS(=O)(=O)c1ccc(Oc2ccccc2Cl)cc1)N1CC[C@H](CO)C1`, for which the inhibition worked out at 4.61% (PRVABC59, Concentration 49.5 uM, Number of replicates 2.0, Standard deviation 0.6366783858004793 %); 11.5% (PRVABC59, Concentration 99.01 uM, Number of replicates 2.0, Standard deviation 1.3685297503351668 %); 72.9% (PRVABC59, Concentration 198.0 uM, Number of replicates 2.0, Standard deviation 0.3954655654516591 %).

As to `C[C@H]1COCCN1C(=O)c1cc(Cl)ccc1NS(=O)(=O)c1ccc(Oc2ccccc2Cl)cc1`, the inhibition is, setting by setting: (PRVABC59, Concentration 49.5 uM, Number of replicates 2.0, Standard deviation 0.03588483834653944 %) 17%; (PRVABC59, Concentration 99.01 uM, Number of replicates 2.0, Standard deviation 0.6631068200403265 %) 40.8%; (PRVABC59, Concentration 198.0 uM, Number of replicates 2.0, Standard deviation 0.09361590556282165 %) 58.7%.

For the compound `O=C(c1cc(Cl)ccc1NS(=O)(=O)c1ccc(Oc2ccccc2Cl)cc1)N1CCC[C@H](O)C1`, the inhibition runs as follows: (PRVABC59, Concentration 49.5 uM, Number of replicates 2.0, Standard deviation 2.1414055085112063 %) 8.55%; (PRVABC59, Concentration 99.01 uM, Number of replicates 2.0, Standard deviation 0.8713297847731235 %) 39.7%; (PRVABC59, Concentration 198.0 uM, Number of replicates 2.0, Standard deviation 0.024611062132057417 %) 79.8%.

Take `O=C(c1cc(Cl)ccc1NS(=O)(=O)c1ccc(Oc2ccccc2Cl)cc1)N1CCC[C@@H]1CO`: the inhibition stood at 6.57% (PRVABC59, Concentration 49.5 uM, Number of replicates 2.0, Standard deviation 0.644882859919004 %); 37.2% (PRVABC59, Concentration 99.01 uM, Number of replicates 2.0, Standard deviation 0.07876403049715877 %); 69.4% (PRVABC59, Concentration 198.0 uM, Number of replicates 2.0, Standard deviation 0.031176529605690447 %).

With `Cc1cnccc1NC(=O)c1cccn(CC2CCNCC2)c1=O`, the inhibition is, setting by setting: (PRVABC59, Concentration 49.5 uM, Number of replicates 2.0, Standard deviation 3.2606712103202136 %) 0.531%; (PRVABC59, Concentration 99.01 uM, Number of replicates 2.0, Standard deviation 2.3019517896210857 %) 3.91%; (PRVABC59, Concentration 198.0 uM, Number of replicates 2.0, Standard deviation 2.0430462280295743 %) 7.25%.

In the case of `c1ccc2c([C@H]3CCN(CC[C@H]4CCCOC4)C3)c[nH]c2c1`, the inhibition by setting is: (PRVABC59, Concentration 49.5 uM, Number of replicates 2.0, Standard deviation 1.010318627219257 %) 5.96%; (PRVABC59, Concentration 99.01 uM, Number of replicates 2.0, Standard deviation 2.5976606536818863 %) 9.61%; (PRVABC59, Concentration 198.0 uM, Number of replicates 2.0, Standard deviation 2.1960692966802595 %) 20.4%.

Regarding `CCn1ccnc(N2CC[C@H](c3ccn[nH]3)C2)c1=O`, the inhibition is 6.21% (PRVABC59, Concentration 49.5 uM, Number of replicates 2.0, Standard deviation 1.2586397664505307 %); 15.1% (PRVABC59, Concentration 99.01 uM, Number of replicates 2.0, Standard deviation 2.3660377586558408 %); 28.1% (PRVABC59, Concentration 198.0 uM, Number of replicates 2.0, Standard deviation 2.03279173119948 %).

Consider `C[C@@H](C(=O)Nc1cccc(CN)c1)c1ccc(OCc2ccccc2)cc1`, for which the inhibition is -0.009% (PRVABC59, Concentration 49.5 uM, Number of replicates 2.0, Standard deviation 0.17467234529733644 %); 21.6% (PRVABC59, Concentration 99.01 uM, Number of replicates 2.0, Standard deviation 10.257482850017862 %); 62.2% (PRVABC59, Concentration 198.0 uM, Number of replicates 2.0, Standard deviation 0.22285904793408415 %).

Regarding `NCc1cccc(NC(=O)Cc2ccc(OCc3ccccc3)cc2)c1`, the inhibition runs as follows: (PRVABC59, Concentration 49.5 uM, Number of replicates 2.0, Standard deviation 0.6755896628980406 %) -0.82%; (PRVABC59, Concentration 99.01 uM, Number of replicates 2.0, Standard deviation 0.4165875428765907 %) 8.98%; (PRVABC59, Concentration 198.0 uM, Number of replicates 2.0, Standard deviation 2.4964043674210097 %) 40.9%.

In the case of `NCc1cccc(CNC(=O)[C@@H](NC(=O)OCc2ccccc2)c2ccc(OCc3ccccc3)cc2)c1`, the inhibition was determined as 99.2% (PRVABC59, Concentration 49.5 uM, Number of replicates 2.0, Standard deviation 0.160775728553173 %); 99% (PRVABC59, Concentration 99.01 uM, Number of replicates 2.0, Standard deviation 0.12446874737194843 %); 98.1% (PRVABC59, Concentration 198.0 uM, Number of replicates 2.0, Standard deviation 0.3293253590204834 %).

Regarding `CCCCCC(=O)N[C@H](C(=O)NCc1ccc(NC(=N)N)cc1)c1ccc(OCc2ccccc2)cc1`, the inhibition is, setting by setting: (PRVABC59, Concentration 49.5 uM, Number of replicates 2.0, Standard deviation 4.889627391275408 %) 4.26%; (PRVABC59, Concentration 99.01 uM, Number of replicates 2.0, Standard deviation 2.962062980256652 %) 19.3%; (PRVABC59, Concentration 198.0 uM, Number of replicates 2.0, Standard deviation 2.9458988209157537 %) 67.5%.

(Values after ChEMBL document CHEMBL5606458, “ASAP - ZIKV NS2B-NS3 protease fluorescence single point” (2024).)
